# High-throughput results: PubChem BioAssay, National Center for Advancing Translational Sciences (NCATS)
# Hits are enriched below; roughly 12% of the tested compounds scored in any of these assays.
# Pf growth 96h = P. falciparum growth inhibition at 96 hours; P. falciparum luciferase reporter growth, 96 h; Potency, µM (doses to about 28.7 µM), for inactives: at the highest dose activity change, negative = inhibition, actives largely listed as inhibitors; 320,000 compounds, 6.9% hits; AID 504834; note: % is set by controls: 0 for no effect and ±100 for the full control effect
#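 Plates of compound plus infected erythrocytes (2% hematocrit, 0.05% parasitemia final) incubate 96 hours, 37 C, 5% CO2. Detection reagent added; reduced luminescence from the parasites' luciferase reporter flags inhibition.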
# SARS PLP yeast = blocks SARS-CoV papain-like protease in a yeast assay; Potency, µM (highest dose often 32.9 µM), for the others: top-dose activity, positive = growth rescue, usual class: activators; AID 485353; 330,000 compounds, 0.19% hits; S. cerevisiae expressing SARS-CoV PLpro, growth rescue; calls by dose curve; note: 0% is about no effect; nearly all actives have a fitted effect of over 55% in size
# Pf growth 48h = P. falciparum growth inhibition at 48 hours (one generation); P. falciparum luciferase growth in erythrocytes, 48 h; Potency, µM (top dose mostly 28.7 µM), for the others: at the highest dose activity change, negative = inhibition, most hits filed as inhibitors; 310,000 compounds, 5.9% hits; AID 504832; note: % is set by controls: 0 for no effect and ±100 for the full control effect
#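 Luciferase-expressing P. falciparum in infected erythrocytes (2% hematocrit, 0.1% parasitemia final) in RPMI 1640/0.5% Albumax were exposed to compound for 48 hours at 37 C, 5% CO2; growth read as luminescence.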
# AmpC inh detg = blocks E. coli AmpC beta-lactamase in detergent assay; P00811; AmpC hydrolysis of nitrocefin, absorbance 480 nm, 0.01% Triton; Potency, µM (titrated, usually from 114 µM), without a hit: top-dose activity change, negative = inhibition, actives largely listed as inhibitors; 370,000 compounds, 0.041% hits;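 note: 0% = no-compound wells and -100% = no-enzyme wells; nearly all actives have a fitted effect of over 25% in size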
# Target sequence (P00811 whole entry, looked up): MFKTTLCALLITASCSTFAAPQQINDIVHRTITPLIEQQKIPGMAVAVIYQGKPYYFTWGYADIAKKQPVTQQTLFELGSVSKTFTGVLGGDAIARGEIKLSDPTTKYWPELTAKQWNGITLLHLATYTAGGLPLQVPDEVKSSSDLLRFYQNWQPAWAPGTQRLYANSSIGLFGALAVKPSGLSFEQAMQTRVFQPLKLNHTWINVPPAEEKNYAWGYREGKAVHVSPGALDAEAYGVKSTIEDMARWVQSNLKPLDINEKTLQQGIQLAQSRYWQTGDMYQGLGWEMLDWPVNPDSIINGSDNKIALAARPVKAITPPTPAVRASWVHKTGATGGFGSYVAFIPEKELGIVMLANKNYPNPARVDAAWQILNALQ
#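 AmpC (5.3 nM in the dispensed reagent) in 20 mM phosphate pH 7.0 with 0.01% (detergent screen) or 0.0001% Triton X-100 was preincubated with compounds for 15 min at room temperature. Nitrocefin was then added from an 800 uM solution, and hydrolysis was followed at 480 nm.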
# AmpC no deterg = blocks E. coli AmpC beta-lactamase in detergent-free assay. P00811. AmpC nitrocefin hydrolysis, absorbance 480 nm, 0.0001% Triton. Potency, µM (top dose mostly 57.1 µM), without a hit: top-dose activity change, negative = inhibition, hits mostly inhibitors. 330,000 compounds, 0.52% hits;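 note: plate controls were no compound for no effect and no enzyme for full effect; nearly all actives have a fitted effect of over 20% in size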
#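 AmpC (5.3 nM in the dispensed reagent) in 20 mM phosphate pH 7.0 with 0.01% (detergent screen) or 0.0001% Triton X-100 was preincubated with compounds for 15 min at room temperature. Nitrocefin was then added from an 800 uM solution, and hydrolysis was followed at 480 nm.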
# Sm TGR block = inhibitors of Schistosoma mansoni thioredoxin glutathione reductase; Q962Y6; purified TGR, DTNB reduction, TNB absorbance 405 nm; Potency, µM (doses to about 114 µM), for the others: top-dose activity change, negative = inhibition, hits mostly inhibitors; 360,000 compounds, 3% hits; note: % is set by controls: 0 for no effect and ±100 for the full control effect; nearly all actives have a fitted effect of over 60% in size
#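 Kinetic colorimetric format: TGR-catalysed, NADPH-driven DTNB reduction monitored via TNB absorbance. Enzyme dispensed at 20 nM; compound exposure 15 min at room temperature before reaction start.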
# The depositor's hits bear a star; u = inconclusive; x = no result given; ! = not active in a repeat; [ ] = remark or other dose. Unless noted, calls come from the whole dose curve; as a rule, active = well fitted curve in the direction sought with a large enough effect; inconclusive = small, poorly fitted or top-dose-only effect, or another doubt; inactive = no such curve, though single readings can be large; an effect the other way counts as inactive or inconclusive. Potency is the fitted concentration of half-maximal effect.
SMILES,Pf growth 96h,SARS PLP yeast,Pf growth 48h,AmpC inh detg,AmpC no deterg,Sm TGR block
O=S(=O)(c1ccc(S(=O)(=O)N(Cc2ccc(F)cc2)C2CCCC2)cc1)N1CCCC1,x,2%,13µM*,-8%,-15%,1%
COc1ccc(-c2cc(C(F)F)n3ncc(C(=O)Nc4cc(C)on4)c3n2)cc1,15%,-3%,4.1µM*,-9%,191%,-16%
CC(C)CCN(CCC(C)C)C/C(O)=C(\C#N)c1nc(-c2ccccc2)cs1,2.6µM*,1%,x,u,-1%,-16%
CC/C(O)=C1\C(=O)CC(c2ccccc2)CC1=NCCc1c(C)[nH]c2ccc(C)cc12 (centres undefined),u,-19%,u,-7%,0%,-11%
O=C1OC2(O)C3C4C=CC(C4)C3C(=O)N2c2ccccc21 (centres undefined),46%,0%,2.3µM*,-6%,-15%,4%
CC(C)(C)c1ccc(Oc2ccc(NC(=O)c3ccco3)cn2)cc1,8.3µM*,-3%,2.1µM*,7%,-5%,4%
CCN(CC)S(=O)(=O)c1ccc(OC)c(NC(=O)c2cccc(C)c2[N+](=O)[O-])c1,-5%,1%,-1%,-12%,-4%,0%
O=C(CNC(c1ccccc1)c1ccccc1)Nc1ccccc1-c1ccccc1,13µM*,-1%,12µM*,-4%,-13%,7%
COc1cc2c(cc1OC)C(C(=O)Nc1cc(OC)c(OC)c(OC)c1)C(c1cccnc1)N(C)C2=O (centres undefined),u,-6%,u,u,-1%,3%
NC(=O)CC[C@@H]1NC(=O)[C@H](Cc2ccccc2)NC(=O)[C@H](Cc2ccc(O)cc2)NC(=O)[C@@H](N)CSSC[C@@H](C(=O)N2CCC[C@H]2C(=O)N[C@@H](CCCN=C(N)N)C(=O)NCC(N)=O)NC(=O)[C@H](CC(N)=O)NC1=O,12µM*!,-15%,u,-8%,-28%,-8%
O=C(C[N+]1(CC#Cc2ccccc2)CCCCC1)c1ccccc1,u,3%,9.3µM*,0%,-25%,-27%
Cc1cccc(CCNC(=O)C2CCN(S(=O)(=O)c3cccc4cccnc34)CC2)c1,37%,2%,-4%,-6%,29%,-11%
O=C(CNc1ccccc1)N/N=C/c1c(O)ccc2ccccc12,407%,1%,u,1%,-47%,-2%
O=C(O)c1ccccc1-c1ccc(C(F)(F)F)cc1,-5%,x,-14%,x,x,x
COC(=O)c1cc(-c2ccc(C)cc2)c2c(=O)n(C)c(=O)n(C)c2n1,x,x,x,18%,x,3%
COc1ccc(C)cc1NC(=O)C(NCC(O)c1ccccc1)c1ccccc1 (centres undefined),10µM*,0%,u,-6%,-4%,0%
O=C(NC(=S)N1CCN(C/C=C/c2ccccc2)CC1)c1ccc(F)cc1,u,1%,10µM*,-8%,24%,-15%
Cc1sc2ncnc(N3CCN(Cc4ccccc4)CC3)c2c1-c1ccc(F)cc1,13µM*,-4%,13µM*,5%,-14%,3%
CC1(c2ccccc2)CC(C)(C)N2C(=O)C3(C(C#N)=C(N)Oc4cc(O)ccc43)c3cccc1c32 (centres undefined),u,15%,x,-1%,-30%,0%
Cc1ccc(C(=O)Nn2c(O)c(C=C3N=c4ccccc4=N3)sc2=S)cc1,u,-1%,36%,u,-20%,1%
COc1ccc(NC(=O)CC(c2ccc(F)cc2)c2ccc(OC(C)C)cc2)cc1 (centres undefined),u,6%,u,1%,-15%,0%
O=C(Nc1ccc(F)cc1)c1cc(S(=O)(=O)N2CCCCC2)cs1,u,-2%,-13%,4%,22µM*,-24%
CC(=O)c1cccc(NC2=NCC(C)S2)c1 (centres undefined),13µM*,-2%,x,-16%,-18%,-29%
COC(=O)CN(c1ccc(OCc2ccccc2)cc1)S(C)(=O)=O,46%[1.15 µM],0%,-18%[5.75 µM],-12%,-5%[2.29 µM],-20%
CCCc1n(CC(O)COC2CCCCC2)c2ccccc2[n+]1C (centres undefined),-2%,1%,4.1µM*,-13%,0%,0%[57.1 µM]
SMILES,Pf growth 96h,SARS PLP yeast,Pf growth 48h,AmpC inh detg,AmpC no deterg,Sm TGR block
CCOc1ccccc1Nc1nnc(SCC(=O)Nc2cccc(S(=O)(=O)NC3=NCCCCC3)c2)s1,9.3µM*,3%,u,3%,-25%,-1%
O=C(Cc1ccc(S(=O)(=O)N2CCOCC2)s1)Nc1ccccc1N1CCOCC1,u,-1%,-29%,0%,-5%,u
COc1ccc(NC(=O)CCCN2C(=O)/C(=C\c3ccco3)SC2=S)cc1,5.2µM*,-18%,8%,6%,-32%,-8%
CCOc1cccc(CN2CCCC(N3CCN(c4cccc(Cl)c4)CC3)C2)c1O (centres undefined),3.7µM*,u,u,3%,139%,-21%
COc1ccc(N2CCN(C(=O)CCS(=O)(=O)c3ccc(OC)cc3)CC2)cc1,26%,2%,-2%,8%,23%,-15%
COc1ccc(CNc2oc(COc3ccccc3Cl)nc2C#N)cc1,1.5µM*,-9%,x,1%,-21%,u
O=C(/C=C/c1cccc(C(F)(F)F)c1)OCC(=O)N1CCN(c2ccccc2)CC1,x,3%,x,x,5%,x
Cc1cccc(NC(=O)Cn2nc(C)c3nn(-c4ccc(Cl)cc4)c(C)c3c2=O)c1C,x,x,x,11%,x,0%
CCN(CC)S(=O)(=O)c1ccc2c(c1)c(C(=O)O)cn2C,6.6µM*,6%,8%,6%,-21%,1%
CCOC(=O)Nc1ccc(OC)c([N+](=O)[O-])c1,0%,0%,15µM*,u,-21%,-5%
CCCNC(=O)c1ccc(N2CC3CC(C2)c2cccc(=O)n2C3)c(NC(=O)Nc2ccc(CC)cc2)c1 (centres undefined),5%,0%,u,1%,166%,5%
O=C(COc1ccc(Cl)cc1Cl)NCc1ccco1,u,3%,55%,-12%,-25%,0%
O=C(NCCOc1ccccc1F)C1CCC(=O)N(CC2CCCCC2)C1 (centres undefined),13%,4%,-13%,u,155%,-22%
CCN(CC)CCn1c(=S)[nH]c2cc(Cl)ccc2c1=O,16%,-2%,-27%,4%,-16%,9%
COc1ccc(NC(=O)N2CCC(C(=O)c3ccc(F)cc3)CC2)cc1,31%,-1%,-16%,u,-6%,1%
CCCS(=O)(=O)c1c(S(=O)(=O)CCC)c2c(N)cccn2c1C(=O)c1ccc(F)cc1,47%,1%,10µM*,4%,-5%,22µM*
